# From PubChem BioAssay (NCI)
# About 83,000 compounds went through this panel and 20% of them were active in at least one assay; those are over-represented in the sample as a whole.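 Single-dose data. Exposure time 48 hours. Values below 10 considered active.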 A number with no mark means an inactive call. Activity calls are given as the source filed them.
# Test system: SNB-19 CNS
# Test: NCI-60 one-dose screen, 48 h (100 = growth as untreated, 0 = no growth, -100 = all killed)
# Conditions: 10 µM unless noted
row,SMILES,growth
1,CC1=C(C)C(=O)C(Nc2ccccc2)=C(Cl)C1=O,88.8%
2,CO/N=C1\CCc2c(sc(NC(=O)c3cccc(C(F)(F)F)c3)c2C(N)=O)C1,27.7%
3,COc1ccc(CNS(=O)(=O)/N=C2\NC(=O)NC2=C(Cl)Cl)cc1,30%
4,NS(=O)(=O)c1cccc(Nc2nc(SCC(=O)c3ccc([N+](=O)[O-])cc3)nc3ccccc23)c1,73.7%
5,Cn1ccnc1C(=O)/C=C/c1ccc(NC(=O)Nc2ccccc2)cc1,21.8%
6,CCOC(=O)c1sc(N)c(C(=O)OCC)c1C,71.7%
7,CN(C)S(=O)(=O)c1oc(-c2ccccc2)nc1C#N,96.1%
8,O=C1Nc2cc(Cl)ccc2/C1=C\c1ccc(OCc2ccc(Br)cc2F)cc1,-41.3% (active)
9,COc1cc(/C=C/C(=O)c2cc(OC)c(OC)c(OC)c2)ccc1OCc1ccccc1,34%
10,NC(=O)c1cc(-c2ccc3ncnc(N4CCc5cc(F)c(Cl)cc54)c3c2)cnc1N,39.5%
11,COc1ccc(NC2=C(Cl)C(=O)C(C)=C(C)C2=O)cc1OC,84.7%
12,Cn1ccnc1C(=O)/C=C/c1ccc(NC(=O)Nc2ccc(F)cc2)cc1,33.9%
13,O=C(CCN1C(=O)/C(=C/c2ccccc2)SC1=S)N1CCOCC1,101%
14,Cc1ccc(CNS(=O)(=O)/N=C2\NC(=O)NC2=C(Cl)Cl)cc1,46.9%
15,N#Cc1c(-c2ccc(Cl)cc2)nc(SCc2ccc(F)cc2)nc1N1CCNCC1,76.6%
16,Clc1ccc(-c2cn3cc(Cc4ccc(Cl)c(Cl)c4)sc3n2)cc1,88.9%
17,COc1ccc(/C=N/NC(=O)c2[nH]c3ccc(Br)cc3c2-c2ccccc2)o1,30.8%
18,O=C(Nc1nc2ccc(O)cc2s1)c1cccc(C(F)(F)F)c1,95.4%

# Test system: U251 CNS
# Test: as above
# Conditions: 10 µM unless noted
row,SMILES,growth
1,Cc1ccc2c(n1)C(=O)C(Cl)=C(Nc1cccc(C(C)C)c1)C2=O,60.3%
2,Cn1cc(-c2cc(N)n3nc(-c4cn(C)c5ccc(F)cc45)cc3n2)c2cc(F)ccc21,-62.4% (active)
3,Cn1c(SCC(=O)c2cccs2)nc2ccccc2c1=O,97.5%
4,CCCC(=O)NC(c1ccc(N(CC)CC)cc1)c1cc(C)c2cccnc2c1O (configuration not stated),25.6%
5,COC(=O)C1CCCN(S(=O)(=O)/N=C2\NC(=O)NC2=C(Cl)Cl)C1 (configuration not stated),95.3%
6,O=C(N/N=C/c1ccc([N+](=O)[O-])s1)c1[nH]c2ccc(Br)cc2c1-c1ccccc1,9.11% (active)
7,C=C1CC[C@H]2[C@@](C)(CCC3OC(c4ccc(OCc5cn(C6CC(OC(C)=O)C(OC(C)=O)C(COC(C)=O)O6)nn5)cc4)OC[C@]32C)[C@@H]1/C=C/C1=CCOC1=O (some centres not stated),92.9%
8,COc1ccc([C@@H]2c3[nH]c4ccccc4c3CC3C(=O)N(C4CCN(Cc5c(F)cccc5F)CC4)CC(=O)N32)c(OC)c1 (some centres not stated),62% [5.26 µM]
9,O=C(N/N=C/c1ccc(Br)s1)c1[nH]c2ccc(Br)cc2c1-c1ccccc1,24.4%
10,O=C1c2c(c3c4cccnc4[nH]c3c3ccc4ccccc4c23)C(=O)N1CCO,51.4%
11,Nc1c(C(=O)Nc2ccc(C(F)(F)F)cc2)sc2nc(-c3cnccn3)cc(-c3cccs3)c12,79.5%
12,CSc1ccc2c(c1)N(C(=O)/C(C#N)=C/c1c[nH]c3ccccc13)c1ccccc1S2,42.1%
13,Cc1cc(C(=O)Nc2sc3c(c2C(N)=O)CCC(=O)C3)ccc1OCCN1CCCCC1,96.8%
14,CN(C)c1ccc(/C=c2\sc3nc4ccccc4n3c2=O)cc1,102%
15,CN(C)c1ccc(/C=C2\Cc3c(F)ccc(Br)c3C2=O)cc1,91.6%
16,CN1CCN(Cc2ccc(NC(=O)c3cncc(C#Cc4cnc5ccc(N6CCSCC6)nn45)c3)cc2C(F)(F)F)CC1,-91.6% (active)
17,COc1cc(/C=C/C(=O)c2ccc(C)cc2)ccc1Oc1nc(NCCO)nc(N2CCOCC2)n1,34.6%
18,O=C(CSc1nnc(-c2ccc3nc(-c4ccc(Cl)cc4)[nH]c3c2)o1)Nc1ccc(C(=O)/C=C/c2ccc(Cl)cc2)cc1,82.2%
19,C#Cc1nc(C2=C(C)C(=N\O)/C(=N/O)C2)cs1,103%
20,CCOc1ccc2nc(NC(=O)c3ccc(C(F)(F)F)cc3)sc2c1,100%

row,SMILES,growth
1,CC(O)C(NC(=O)C1CCCN1C(=O)CNC(=O)C1CC(=O)NCC(=O)NC(Cc2c[nH]c3ccccc23)C(=O)NC(Cc2ccc(O)cc2)C(=O)NCC(=O)NC(CO)C(=O)NC(CCC(N)=O)C(=O)NC(Cc2c[nH]c3ccccc23)C(=O)N1)C(=O)NCC(=O)NC(CCC(N)=O)C(=O)NC(CCCNC(=N)N)C(=O)NC(CC(=O)O)C(=O)O (configuration not stated),106%
2,CC1=C(C)C(=O)C(Nc2ccccc2)=C(Cl)C1=O,84.3%
3,CO/N=C1\CCc2c(sc(NC(=O)c3cccc(C(F)(F)F)c3)c2C(N)=O)C1,3.28% (active)
4,COc1ccc(CNS(=O)(=O)/N=C2\NC(=O)NC2=C(Cl)Cl)cc1,14.8%
5,NS(=O)(=O)c1cccc(Nc2nc(SCC(=O)c3ccc([N+](=O)[O-])cc3)nc3ccccc23)c1,52.2%
6,Cn1ccnc1C(=O)/C=C/c1ccc(NC(=O)Nc2ccccc2)cc1,2.77% (active)
7,CCOC(=O)c1sc(N)c(C(=O)OCC)c1C,44.2%
8,CN(C)S(=O)(=O)c1oc(-c2ccccc2)nc1C#N,88.8%
9,O=C1Nc2cc(Cl)ccc2/C1=C\c1ccc(OCc2ccc(Br)cc2F)cc1,-68.5% (active)
10,COc1cc(/C=C/C(=O)c2cc(OC)c(OC)c(OC)c2)ccc1OCc1ccccc1,13.6%
11,NC(=O)c1cc(-c2ccc3ncnc(N4CCc5cc(F)c(Cl)cc54)c3c2)cnc1N,40.8%
12,COc1ccc(NC2=C(Cl)C(=O)C(C)=C(C)C2=O)cc1OC,77.7%
13,Cn1ccnc1C(=O)/C=C/c1ccc(NC(=O)Nc2ccc(F)cc2)cc1,20.1%
14,O=C(CCN1C(=O)/C(=C/c2ccccc2)SC1=S)N1CCOCC1,99.9%
15,Cc1ccc(CNS(=O)(=O)/N=C2\NC(=O)NC2=C(Cl)Cl)cc1,39.1%
16,N#Cc1c(-c2ccc(Cl)cc2)nc(SCc2ccc(F)cc2)nc1N1CCNCC1,-71.5% (active)
17,Clc1ccc(-c2cn3cc(Cc4ccc(Cl)c(Cl)c4)sc3n2)cc1,93.7%
18,COc1ccc(/C=N/NC(=O)c2[nH]c3ccc(Br)cc3c2-c2ccccc2)o1,19.5%
19,O=C(Nc1nc2ccc(O)cc2s1)c1cccc(C(F)(F)F)c1,62.7%
